35 molecules from PubChem BioAssay (NCATS) can be followed below.

The target in assay [1] is Pyruvate kinase (Leishmania mexicana) (UniProt Q27686). Kind of assay: qHTS Validation Assay for Inhibitors of Leishmania Mexicana Pyruvate Kinase (AID 945). A digest of the protocol:
(§1)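 Purified LmPYK (E451W mutant, 0.2 nM) was incubated 1 h at room temperature with 0.5 mM PEP and 0.1 mM ADP in 50 mM imidazole pH 7.2, 50 mM KCl, 7 mM MgCl2; ATP formed was read by PKLight luminescence, normalized to DMSO wells.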
A general note: In qHTS, concentration-response curves come from the screen itself.

Assay [2] is described as follows: MultiTox-Fluor Cytotoxicity Assay - LYMP1-001 - Dead Cells (AID 946).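 Further: cells exposed to compound for 16 h.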 Summed up: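 Seed 2500 LYMP1-001 cells/well, incubate 5 hr at 37 C; add compound, 16 hr at 37 C; add MultiTox-Fluor reagent, 60 min RT; read dead-cell fluorescence Ex/Em=485/520. Normalize to DMSO and 15 uM tetraoctylammonium bromide.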
Assay [3] can be described thus: MultiTox-Fluor Cytotoxicity Assay - LYMP1-001 - Live Cells (AID 947).
The nature of assay [4]: Cell Viability - LYMP1-002 - Assay at 16 hr (AID 948). A digest of the protocol:
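In this qHTS, lymphoblastoid LYMP1-002 cells (human) receive compounds for 16 hr at 37 C. Viability is taken from CellTiter-Glo ATP luminescence, and AC50 derives from standard Hill fits.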

The target in assay [5] is Pyruvate kinase PKM (Homo sapiens) (UniProt P14618). Kind of assay: qHTS Assay for Activators of Human Muscle Pyruvate Kinase (AID 954; active means well fitted curve in the direction sought with a large enough effect, not every such curve was filed as active). Summed up: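 Reaction: 0.1 nM purified PKM2 with 0.5 mM phosphoenolpyruvate and 0.1 mM ADP, room temperature, 1 h. Readout: luciferase-based ATP luminescence after stop reagent. Activators judged against a 0.3 nM enzyme column.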
Chain of Pyruvate kinase PKM (Homo sapiens) (P14618 whole entry, looked up): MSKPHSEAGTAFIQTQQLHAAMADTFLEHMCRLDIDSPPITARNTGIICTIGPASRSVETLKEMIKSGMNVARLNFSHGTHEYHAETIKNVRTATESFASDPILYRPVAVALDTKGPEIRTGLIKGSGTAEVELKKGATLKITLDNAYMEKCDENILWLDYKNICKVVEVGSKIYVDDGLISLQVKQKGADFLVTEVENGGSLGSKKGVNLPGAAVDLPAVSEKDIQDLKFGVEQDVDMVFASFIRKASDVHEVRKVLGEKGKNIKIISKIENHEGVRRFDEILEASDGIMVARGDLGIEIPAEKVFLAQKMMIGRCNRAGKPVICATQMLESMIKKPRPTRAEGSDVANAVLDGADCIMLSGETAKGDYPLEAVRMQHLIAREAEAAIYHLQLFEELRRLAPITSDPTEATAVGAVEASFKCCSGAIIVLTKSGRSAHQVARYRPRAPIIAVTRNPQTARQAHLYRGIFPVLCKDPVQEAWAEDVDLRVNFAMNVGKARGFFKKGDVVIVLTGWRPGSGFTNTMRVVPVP
A short description of assay [6]: MultiTox-Fluor Cytotoxicity Assay - LYMP1-002 - Live Cells (AID 955).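 Further: cells exposed to compound for 16 hours.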 Summed up:
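Human lymphoblastoid LYMP1-002 cells, 2500/well, treated 16 h at 37 C in complete medium. Live-cell protease activity via GF-AFC fluorescence (Ex/Em 405/510) after 60 min reagent incubation; AC50 from Hill fits.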

A short description of assay [7]: MultiTox-Fluor Cytotoxicity Assay - LYMP1-002 - Dead Cells (AID 960).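 Further: cells exposed to compound for 16 h at 37 °C; nearly all actives have a fitted effect of over 60% in size.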 A digest of the protocol:
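Human lymphoblastoid LYMP1-002 cells, 2500/well, treated 16 h at 37 C; dead-cell protease cleavage of bis-AAF-R110 read by fluorescence (485/520); normalized to DMSO and 15 uM tetraoctylammonium bromide; AC50 from Hill fit.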

The nature of assay [8]: MultiTox-Fluor Cytotoxicity Assay - LYMP1-003 - Dead Cells (AID 961).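 Further: cells exposed to compound for 16 h at 37 °C; nearly all actives have a fitted effect of over 70% in size.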 A digest of the protocol:
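LYMP1-003 lymphoblastoid, 2500 cells/well, 5 hr settle then 16 hr cpd at 37 C; MultiTox-Fluor reagent 60 min RT; Ex/Em 485/520 dead-cell signal; norm. DMSO = 0%, 15 uM tetraoctylammonium bromide = 100%; Hill AC50.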

Assay [9] can be described thus: MultiTox-Fluor Cytotoxicity Assay - LYMP1-003 - Live Cells (AID 962).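 Further: cells exposed to compound for 16 hours at 37 °C; cytotoxic hits lower the live-cell protease signal.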 Summed up:
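LYMP1-003 lymphoblastoid cells, 2500/well in complete medium, treated 16 h at 37 C; live-cell protease cleavage of GF-AFC read by fluorescence (Ex/Em 405/510) after 60 min reagent; AC50 from Hill fits of concentration-response.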

Assay [10] can be described thus: Cell Viability - LYMP1-003 - Assay at 24 hr (AID 963). Summed up: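 Human lymphoblastoid LYMP1-003 cells, 2500/well, treated 24 h at 37 C in complete medium. Viability read as intracellular ATP by CellTiter-Glo luminescence after 30 min at room temperature; AC50 from Hill-equation fits of qHTS concentration-response.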
The nature of assay [11]: Cell Viability - LYMP1-003 - Assay at 40 hr (AID 964). Further: nearly all actives have a fitted effect of over 60% in size. Further: potency means the concentration at half of the fitted maximal effect. A digest of the protocol:
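LYMP1-003 human lymphoblastoid cells, 2500/well, preincubated 5 h at 37 C, then treated with compound for 40 h at 37 C. Intracellular ATP read by CellTiter-Glo luminescence after 30 min at room temperature; AC50 from Hill-equation fits.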

The nature of assay [12]: Cell Viability - LYMP2-003 (AID 965).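 Further: cells exposed to compounds for 24 h before reading; nearly all actives have a fitted effect of over 50% in size.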 Summed up:
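qHTS, human lymphoblastoid line, 2500 cells/well, complete medium. 24 h drug, 37 C. ATP-based luminescent readout; Hill-fit AC50.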

The nature of assay [13]: Cell Viability - LYMP2-005 (AID 967). Further: series mostly up to about 92 µM. A digest of the protocol: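 Luciferase-based ATP quantitation served as the viability measure in human lymphoblastoid LYMP2-005 cells exposed to test compounds for 24 h at 37 C in complete culture medium. Potency (AC50) was obtained by fitting concentration-response curves with the Hill equation.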
The nature of assay [14]: Cell Viability - LYMP2-009 (AID 968). Further: series mostly up to about 92 µM; nearly all actives have a fitted effect of over 55% in size.
Assay [15] is described as follows: Cell Viability - LYMP2-011 (AID 969). Further: nearly all actives have a fitted effect of over 60% in size. A digest of the protocol: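 2500 cells/well in complete medium, compound-treated 24 h at 37 C. Viability read as intracellular ATP by CellTiter-Glo luminescence after 30 min at room temperature. AC50 from Hill fits of qHTS concentration-response data.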
Assay [16] in a line: Cell Viability - LYMP2-013 (AID 970). Further: series mostly up to about 92 µM; nearly all actives have a fitted effect of over 55% in size. A digest of the protocol:
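Human lymphoblastoid LYMP2-013 cells, 2500/well, treated 24 h at 37 C in complete medium; viability as intracellular ATP by CellTiter-Glo luminescence after 30 min. AC50 from Hill fits of qHTS concentration-response.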

Assay [17] can be described thus: Cell Viability - LYMP2-015 (AID 971). Further: nearly all actives have a fitted effect of over 55% in size. A digest of the protocol: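 LYMP2-015 human lymphoblastoid cells (2500/well) in complete medium, compound-treated 24 h at 37 C; viability read as cellular ATP by CellTiter-Glo luminescence after 30 min at room temperature. AC50 from Hill-equation fits of qHTS concentration-response data.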
Assay [18] is described as follows: Cell Viability - LYMP2-017 (AID 972). Further: series mostly up to about 92 µM; nearly all actives have a fitted effect of over 55% in size. Summed up:
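LYMP2-017 human lymphoblastoid cells (2500/well) settled 5 hr at 37 C, then exposed to compound 24 hr at 37 C in complete medium. Viability taken as intracellular ATP by CellTiter-Glo luminescence after 30 min at RT; AC50 from Hill fits.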

Assay [19] can be described thus: Cell Viability - LYMP2-004 (AID 966). Further: nearly all actives have a fitted effect of over 65% in size. Summed up:
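Lymphoblastoid LYMP2-004 cells, 2500 per well, were preincubated for 5 hr and then treated with compound for 24 h at 37 C in complete medium. Viability was read as cellular ATP by CellTiter-Glo luminescence, and AC50 values were taken from Hill fits to concentration-response data.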

For assay [20], the target named is Pyruvate kinase (Leishmania mexicana) (UniProt Q27686). Kind of assay: qHTS Validation Assay for Activators of Leishmania Mexicana Pyruvate Kinase (AID 959). Summed up:
as §1

Records with an inconclusive call do not appear. Activity calls are given as the source filed them. Unless noted, the call rests on the fitted dose curve; in most records, active means well fitted curve in the direction sought with a large enough effect; inconclusive means small, poorly fitted or top-dose-only effect, or another doubt; inactive means no such curve, though single readings can be large; an effect the other way counts as inactive or inconclusive.

Chain of Pyruvate kinase (Leishmania mexicana) (Q27686 2-499 E452W): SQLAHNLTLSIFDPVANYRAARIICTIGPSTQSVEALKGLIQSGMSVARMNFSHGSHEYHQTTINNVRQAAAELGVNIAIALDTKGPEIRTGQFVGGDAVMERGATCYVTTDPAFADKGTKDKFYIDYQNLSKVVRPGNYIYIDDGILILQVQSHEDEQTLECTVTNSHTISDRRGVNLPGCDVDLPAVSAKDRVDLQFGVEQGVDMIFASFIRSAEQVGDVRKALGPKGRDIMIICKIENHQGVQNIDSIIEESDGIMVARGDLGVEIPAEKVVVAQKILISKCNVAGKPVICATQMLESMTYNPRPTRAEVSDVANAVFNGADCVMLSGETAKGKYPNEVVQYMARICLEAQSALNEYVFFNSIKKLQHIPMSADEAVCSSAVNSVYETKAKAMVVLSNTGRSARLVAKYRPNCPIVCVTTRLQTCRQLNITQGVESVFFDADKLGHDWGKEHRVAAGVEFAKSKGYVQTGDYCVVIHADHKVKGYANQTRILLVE

`NC(=O)c1cnccn1`: the outcome in assay [1], in assay [2], in [3], in assay [4], in assay [5] and in assay [6] was inactive. The molecule was classed as inactive in assay [7], in assay [8], in assay [9], in [10], in [12] and in [13]. The call in assay [14], in assay [15], in [16], in assay [17] and in assay [18] was inactive. Besides, the Potency result in assay [11] is “inactive”.

With `O=c1n(CCCN2CCN(c3cccc(Cl)c3)CC2)nc2ccccn12`, the molecule was classed as inactive in assay [1] and in assay [5].

For `CNC[C@H](O)c1cccc(O)c1`, the call in assay [1] and in assay [5] was inactive.

Take `CCOC(=O)C1=C[C@@]2(CC)CCCN3CCc4c(n1c1ccccc41)[C@H]32`: the result in assay [1] and in assay [5] was inactive.

As to `Cc1[nH]c(=O)c(C#N)cc1-c1ccc2nccn2c1`, the outcome in assay [1] and in assay [5] was inactive.

Regarding `NC[C@H](O)c1ccc(O)c(O)c1`, the result in assay [1] and in assay [5] was inactive.

`Nc1nc2c(ncn2COCCO)c(=O)[nH]1`: the molecule was classed as inactive in assay [1] and in assay [5].

Regarding `O=c1[nH]cnc2[nH]ncc12`, the molecule was classed as inactive in assay [1], in assay [2], in [3], in assay [4], in assay [5] and in assay [6]. Also, the call in assay [7], in assay [8], in assay [9], in assay [10], in assay [12] and in [19] was inactive. The outcome in assay [13], in assay [14], in assay [15], in assay [16], in assay [17] and in assay [18] was inactive. Further, in assay [11], the Potency result was “inactive”.

With `O=NN(CCCl)C(=O)NCCCl`, the call in [1] and in assay [5] was inactive.

On to `Cc1ccc(N(CC2=NCCN2)c2cccc(O)c2)cc1`, for which the molecule was classed as inactive in assay [1] and in assay [5].

In the case of `Cc1oncc1C(=O)Nc1ccc(C(F)(F)F)cc1`, the molecule was classed as inactive in [1] and in assay [5].

On to `NC(N)=NC(=O)c1nc(Cl)c(N)nc1N`, for which the molecule was called inactive in [1], in assay [2], in assay [3], in assay [4], in [5] and in assay [6]. Also, the call in [7], in assay [8], in [9], in assay [10], in [12] and in assay [19] was inactive. Also, the molecule was classed as inactive in [13], in assay [14], in [15], in assay [16], in assay [17] and in [18]. Also, in assay [11], the Potency entry is “inactive”.

For `Nc1ccc(S(=O)(=O)Nc2ccnn2-c2ccccc2)cc1`, the molecule was classed as inactive in [1] and in assay [5].

For `CCCC(CCC)C(=O)O`, the call in assay [1], in assay [2], in [4], in assay [5], in [6] and in [8] was inactive. For the same molecule, the molecule was classed as inactive in assay [9], in [10], in assay [12], in assay [19], in [13] and in assay [14]. Further, the molecule was classed as inactive in assay [15], in assay [16], in assay [17] and in assay [18]. The Potency result in assay [11] is “inactive”.

Consider `N[C@@H]1CONC1=O`, for which the molecule was classed as inactive in assay [1] and in [5].

Turning to `O=C1CCc2cc(OCCCCc3nnnn3C3CCCCC3)ccc2N1`, the result in assay [1] and in assay [5] was inactive.

In the case of `NS(=O)(=O)c1cc2c(cc1Cl)NC=NS2(=O)=O`, the call in assay [1], in assay [2], in assay [3], in assay [4], in assay [5] and in assay [6] was inactive. Moreover, the call in assay [8], in [9], in assay [10], in assay [12], in assay [19] and in [13] was inactive. Besides, the outcome in assay [14], in [15], in [16], in assay [17] and in [18] was inactive. Moreover, the Potency entry in assay [11] is “inactive”.

Consider `CC(C)NCC(O)COc1ccc(COCCOC(C)C)cc1` (stereo not given), for which the molecule was called inactive in [1] and in assay [5].

Turning to `Cn1cnc([N+](=O)[O-])c1Sc1ncnc2nc[nH]c12`, the result in assay [1], in assay [2], in assay [3], in assay [4], in assay [5] and in assay [6] was inactive. Besides, the result in [7], in assay [8] and in [9] was inactive. The Potency in assay [11] was 2510 nM (active).

Regarding `OC(CN1CCC(Cc2ccc(F)cc2)CC1)c1ccc(Cl)cc1` (stereo not given), the call in assay [1] and in [5] was inactive.

Turning to `NCCc1ccc(O)c(O)c1`, the molecule was called inactive in [1] and in assay [5].

Consider `Cc1cn[nH]c1`, for which the molecule was classed as inactive in assay [1] and in assay [5].

`CC(=O)Oc1ccccc1C(=O)O`: the molecule was called inactive in assay [1], in assay [2], in [3], in assay [4], in assay [5] and in assay [6]. The molecule was classed as inactive in assay [7], in assay [8], in assay [9], in [10], in [12] and in assay [19]. The result in assay [13], in [14], in assay [15], in assay [16], in assay [17] and in assay [18] was inactive. In addition, the Potency result in assay [11] was “inactive”.

Turning to `NNCCc1ccccc1`, the molecule was called inactive in assay [1] and in assay [5].

Turning to `CC(C)(Sc1ccc(CCN(CCCCC2CCCCC2)C(=O)NC2CCCCC2)cc1)C(=O)O`, the molecule was called inactive in assay [1] and in assay [5].

As to `Cc1cnc(NC(=O)C2=C(O)c3ccccc3S(=O)(=O)N2C)s1`, in assay [1], the outcome was inactive.

Turning to `Nc1nc2ccc(OC(F)(F)F)cc2s1`, the call in assay [5] and in [20] was inactive.

Take `Cc1[nH]c(=O)c(C#N)cc1-c1ccncc1`: the molecule was called inactive in assay [1] and in assay [5].

`C1COC(NC(C2CC2)C2CC2)=N1`: the call in [1] and in [5] was inactive.

For `Clc1cccc(Cl)c1NC1=NCCN1`, the call in assay [1] and in [5] was inactive.

In the case of `N=c1nc(N2CCCCC2)cc(N)n1O`, the molecule was classed as inactive in [1] and in assay [5].

Consider `CCCCNc1cc(C(=O)O)cc(S(N)(=O)=O)c1Oc1ccccc1`, for which the molecule was called inactive in [1] and in [5].

Regarding `C[C@]12CCC(=O)C=C1CC[C@@H]1[C@@H]2[C@@H](O)C[C@@]2(C)[C@H]1CC[C@]2(O)C(=O)CO`, the molecule was called inactive in assay [1] and in assay [5].

In the case of `CCOC(=O)N1CCC(=C2c3ccc(Cl)cc3CCc3cccnc32)CC1`, the outcome in [1] and in [5] was inactive.

`CN1CCN(CCCN2c3ccccc3Sc3ccc(C(F)(F)F)cc32)CC1`: the molecule was called inactive in assay [1] and in [5].
